From PubChem BioAssay AID624483 (NMMLSC, 2012)
Hit rate of the full screen: of about 360,000 compounds, about 11,000 (3.1%) were called active. Roughly 2% stayed inconclusive and do not appear here. The sample holds actives, similar compounds and a random draw of the others, so the mix is not that of the screen. A number with no mark means an inactive call. No stated cut-off is given here; in the data, active means fluorescence intensity above about 16000; inconclusive means no clear call, values can overlap the other calls; inactive means below that.

Test: counter-screen for toxin protease inhibitors: compound fluorescence, primary screen, artefact control for toxin protease inhibitor project, biochemical, multiplex microsphere, HTS (AID 624483)
Settings: compound autofluorescence counterscreen, microsphere flow cytometry; stronger effect = higher value

Structure (SMILES)	fluorescence intensity
CC1(C(=O)NS(=O)(=O)c2cccs2)CCN1C(=O)Cc1ccc(-c2ccccc2)cc1 (centres undefined)	3400
Cc1cc(/C=C2/NC(=O)NC2=O)c(C)n1-c1cccnc1	8090
O=C(NC1CCCC1)C(c1ccco1)N(C(=O)c1csnn1)c1ccccc1 (centres undefined)	3410
Cc1ccc(S(=O)(=O)c2ccc(Cl)cc2)cc1S(=O)(=O)NC(C(=O)O)C(C)C (centres undefined)	1970
COc1cccc(N(CC(=O)NC2CCCC2)C(=O)Cn2nnc(-c3ccc(C)cc3)n2)c1	20000 (active)
CCCc1nnc(SCC(=O)Nc2ccc(C(=O)OCC)cc2)o1	3670
Oc1cccc2cc(-c3ccncc3)cnc12	2990
C=CCn1c(SCCOc2ccc(OC)cc2)nnc1C(NC(=O)c1ccc(OC)cc1)C(C)C (centres undefined)	24400 (active)
CC(C)Nc1nc(NCCOc2ccccc2Cl)c2sccc2n1	4090
COc1nc(Oc2ccc(=O)n(C)n2)nc(N(C)C)n1	2790
CCOC(=O)C1=C(CNC2CCCCC2)NC(=O)NC1c1cc(C)ccc1C (centres undefined)	4280
O=C(COC(=O)Cc1ccccc1F)NNC(=O)c1ccc(Cl)cc1	5990
O=C(CC(=O)N/N=C\c1ccc(F)cc1)NCCc1ccccc1	3990
O=C(CSc1nnc2scc(-c3ccc(F)cc3)n12)NCc1ccco1	7830
CCCn1cc(SCC(N)=O)c2ccccc21	6190
O=C1c2ccccc2C(=O)N1CCCCCCN1C(=O)c2ccccc2C1=O	3880
Cc1ccccc1/[N+]([O-])=C/c1ccncc1	3600
CCN(CC)S(=O)(=O)c1cc(C(=O)Nc2ccccn2)ccc1C	24700 (active)
COc1ccccc1CSc1ncc(-c2ccc([N+](=O)[O-])cc2)[nH]1	2560
COc1ccccc1Oc1ccc(S(=O)(=O)Nc2cccnc2)cc1	21600 (active)
NS(=O)(=O)c1ccc(CCNC(=O)COC(=O)COc2cccc(C(F)(F)F)c2)cc1	4060
C=CCn1c(COc2ccc(F)cc2)nnc1SCC(=O)Nc1cccc(S(N)(=O)=O)c1	4780
CS(=O)(=O)C1=NN2C(=N)/C(=C\c3ccc(OCCOc4ccccc4)cc3)C(=O)N=C2S1	3680
COc1ccc(S(=O)(=O)N2CCC(C(=O)NCc3ccco3)CC2)cc1C	3590

Structure (SMILES)	fluorescence intensity
CCOC(=O)C1CCN(C(=O)Nc2ccc(Cl)cc2)CC1	2770
Cc1cccc(NC(=O)CSc2nnc(CCNC(=O)OC(C)(C)C)o2)c1C	3990
C=CCNC(=O)c1cc2nc(C3CC3)cc(C(F)F)n2n1	17500 (active)
CC1CC(C)CN(CC(=O)Nc2ccc(S(N)(=O)=O)cc2)C1 (centres undefined)	4900
Cc1c(C(=O)Nc2cccc(S(=O)(=O)N3CCOCC3)c2)oc2ccccc12	2760
COCCNC(=O)c1ccc(Cn2c(SCC(=O)NCC3CCCO3)nc3ccc(Br)cc3c2=O)cc1 (centres undefined)	5480
Cc1ccccc1C1=NC(C(F)(F)F)(C(F)(F)F)c2c(n(-c3ccc(F)cc3)c(=O)[nH]c2=O)N1	10500
CC(C(=O)O)n1cnc2sc3c(c2c1=O)CCCC3 (centres undefined)	4940
Cc1noc(C)c1COc1ccc2ccc(=O)oc2c1	3400
Cc1ccc(-c2noc(CSc3nnc(-c4cccs4)n3C)n2)cc1	9700
CC(=O)c1cccc(-c2cnc3c(NC=O)cc(-c4ccc(N5CCN(C)CC5)cc4)cn23)c1	3240
COCCOC1CCN(C(=O)c2ccc(OC)c(OC3CCN(C(C)C)CC3)c2)CC1	5660
COc1ccc(C(=O)Nc2c(N)nc(SCC(=O)N3CCC(C)CC3)[nH]c2=O)cc1OC	4500
COc1ccc(OCCCC(=O)Oc2ccc(OC)cc2)cc1	21300 (active)
COc1ccc(C(=O)Nc2nc(-c3ccc(S(=O)(=O)N4CCOCC4)cc3)cs2)cc1	20400 (active)
CC1CCC(NC(=O)c2ccc(N3CCCC3=O)cc2)CC1 (centres undefined)	21800 (active)
CCCCNC(=O)C[C@@H]1C[C@@]2(C(=O)OCC)CCC=C2N(Cc2ccco2)C1=O	6060
Cc1ccc(-c2nc3c(Cl)cc(C(F)(F)F)cn3c2Cc2cccc(Cl)c2)cc1	5350
COc1cc(C(O)c2nc(-c3cccc(C(=O)O)c3)cs2)ccc1F (centres undefined)	3440
COc1ccc(OC)c(NC(=S)N2CCc3ccccc3C2)c1	2080
COc1cc(C2C(C(=O)Nc3ccccc3OC)=C(C)Nc3ncnn32)ccc1O (centres undefined)	6420
c1ccc2cc3[nH]c(CN4CCCCC4)nc3cc2c1	5430
Cc1nn(Cc2ccccc2)c(C)c1NS(=O)(=O)c1ccccc1	5640
CCOC(=O)c1cnc(COc2ccccc2Cl)[nH]c1=O	5960

Structure (SMILES)	fluorescence intensity
O=P(c1cccs1)(c1cccs1)c1cccs1	22500 (active)
C=C(C)CSc1nnc(-c2ccc(C)cc2)n1N	9220
CC(=O)Nc1cccc(-c2ccnc3c2CC(C)(C(=O)NCc2ccccc2)O3)c1 (centres undefined)	3920
CC(OC(=O)c1ccc(NS(=O)(=O)c2ccc3[nH]c(=O)[nH]c3c2)cc1)C(=O)Nc1cccc(Cl)c1Cl (centres undefined)	3440
COC(=O)c1ccc(NC(=O)c2cc3c(CO)cnc(C)c3oc2=Nc2cccc(C(N)=O)c2)cc1	2910
Cc1ccc(C)c(C(O)c2ncc(-c3cccc4ccccc34)[nH]2)c1 (centres undefined)	3640
CCNC(=O)C1CCCN(C(=O)c2ccc(OC)cc2OC)CC1 (centres undefined)	2850
C=CCn1c(C)cc(C2=NNC(=NCC)SC2)c1C	2100
CCC(C)(C)c1ccc(OCC(=O)N(C)C)c(C(C)(C)CC)c1	4730
Cc1oc(-c2ccccc2F)nc1CS(=O)CC(=O)NCCN1CCCCC1C (centres undefined)	5840
Cc1ccc([C@@H]2CC(=O)[C@@H]3CN(S(=O)(=O)c4ccc(C)cc4)[C@H](c4ccccc4F)C[C@@H]3N2S(=O)(=O)c2ccc(Cl)cc2)cc1	5790
COc1cccc(-c2cc(NC(C)=O)c3ncc(-c4cccc(C(C)=O)c4)n3c2)c1	3560
Cc1nnc(SCC(=O)Nc2ccc(S(=O)(=O)Nc3ccc(Cl)nn3)cc2)s1	5340
CCC(=O)N(Cc1ccccc1)c1ccccn1	20800 (active)
CCN(C(=O)CN1CCN(Cc2ccccc2)CC1)c1c(N)n(Cc2ccccc2)c(=O)[nH]c1=O	3390
Cc1ccccc1N1CC(c2nc3ccccc3[nH]2)CC1=O (centres undefined)	20000 (active)
O=C(NCc1ccc(F)cc1)c1cc(C2CCCCN2C(=O)c2cccs2)on1 (centres undefined)	3580
COc1ccccc1CNC(=O)c1cc(-c2cc(F)ccc2OC)n[nH]1	3700
COC(=O)C1C(=O)NCC1c1ccc(OC)cc1 (centres undefined)	17100 (active)
COC1=CC(=O)OC(c2ccc(OC)cc2)C1 (centres undefined)	3440
C=CCc1ccc(OCCOc2cccc(/C=N/n3cnnc3)c2)c(OC)c1	2600
O=C(c1cccc(F)c1)N1CCN(c2ccc([N+](=O)[O-])c3cccnc23)CC1	3360
N=C1c2ccccc2-c2ccccc21	3590
CC1(C)OC(=O)C2=C(C[C@@H](C3CC3)O[C@H]2c2ccc(Cl)cc2)O1	5960

Structure (SMILES)	fluorescence intensity
COc1ccc(N2C(=O)c3ccccc3NC2c2ccc(OC)c(CN3CCOCC3)c2)cc1 (centres undefined)	4330
CCOC(=O)C1=CC[C@@H](c2ccccc2)N(S(=O)(=O)c2ccc(C)cc2)[C@H]1c1cccc(OC)c1	6140
COc1ccc(N(CC(=O)N2CCCCCC2)S(=O)(=O)c2ccccc2)cc1	5240
C=CCn1c(COc2ccccc2F)nnc1SCC(=O)N1CC(=O)Nc2ccccc21	19900 (active)
CCCCN(C1CCS(=O)(=O)C1)S(=O)(=O)c1ccc(C(C)C)cc1 (centres undefined)	5460
COC(=O)c1nc(NC(=O)c2ccc(F)cc2)n[nH]1	3910
Cc1ccc(CSc2nnc(-c3cnccn3)n2C)cc1	4420
CCOC(=O)c1cnc(-n2nc(C)cc2C)nc1NNc1cc(C)nc(-c2ccccc2)n1	7400
CC(=O)c1cccc(-c2cnc3c(NC=O)cc(-c4cccc(C(=O)N(C)C)c4)cn23)c1	4000
CC(C)Oc1cc(F)ccc1-c1cc(C(=O)Nc2ccc(F)cc2)[nH]n1	2820
COc1ccc(CN2CCC(C)(Oc3cccc(F)c3)C2)c2ccccc12 (centres undefined)	3240
COCCn1c(SCc2nc3cc(OC)c(OC)cc3c(=O)[nH]2)nnc1-c1ccncc1	3550
CC(=O)C1=C(C)NC(=O)NC1c1ccc2c(c1)OCO2 (centres undefined)	4750
CC(C)C[C@H]1CNC(=S)N1C[C@H]1CCCN1C[C@H](Cc1ccc(O)cc1)N1C[C@H](Cc2ccc(O)cc2)N(CC2CCCCC2)C1=S	6520
COc1ccc(CCNC(=O)COC(=O)/C=C/c2cccs2)cc1OC	3190
O=C(C1CCCO1)N(Cc1ccccc1)c1ccccc1 (centres undefined)	16100 (active)
Cc1cccc(NC(=O)CSc2nnc(CCCCCNC(=O)OC(C)(C)C)o2)c1C	20100 (active)
N#Cc1ccc(-c2nc3c(Cl)cc(C(F)(F)F)cn3c2Cc2ccccc2C(F)(F)F)cc1	5560
Cc1scc(C(=O)NNC(=S)NCC(C)C)c1C	2420
C=CCn1c(COc2cccc3cccnc23)nnc1SCC(=O)OC	21200 (active)
Cc1nc(SC(C)C)[nH]c(=O)c1Cc1ccccc1	23800 (active)
CC(=O)NC(c1ccccc1)c1nc(-c2ccccc2C)cs1 (centres undefined)	3560
